Screening data as filed in PubChem.
CD40 NFkB inh: CD40 pathway inhibition in BL2 cells | inhibition, % at 10 µM | AID 1053188 | 83,000 tested, 0.94% active | BL2 NF-kB luciferase reporter, CD40L-induced, 4 h;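 active means mean inhibition of at least 50% with a set share of replicates also reaching that level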
Each line names hits and unclear results; the compound was inactive in the other large screens; ! = a repeat was not active; [ ] = remark or other dose. The entries come from a sample that favours hits as a whole.

CO[C@H](CN(C)C(=O)C1CC1)[C@H](C)CN(C(=O)Nc1ccc(C(F)(F)F)cc1)[C@@H](C)CO	none
COC(=O)c1ccc(OC(=O)CCS(=O)(=O)c2ccc(C)cc2)cc1	none
CC1CC(Nc2ccccc2)c2ccccc2N1C(=O)c1cccnc1 (configuration not stated)	none
N#C[C@H]1[C@@H](c2ccc(-c3ccccc3F)cc2)[C@@H](CO)N1C(=O)c1ccccn1	none
C[C@H](CO)N1C[C@H](C)[C@@H](CN(C)Cc2ccc(C(=O)O)cc2)Oc2ccc(NS(=O)(=O)c3cccs3)cc2C1=O	none
Cc1cc(C)c2nc(C(F)(F)F)c(C#N)c(N)c2c1	none
Cc1cc(C(=O)CN2C(=O)c3ccccc3S2(=O)=O)c(C)n1CC1CCCO1 (configuration not stated)	none
COc1ccc2cc3c(N)nn(C(=O)Cc4c[nH]c5ccccc45)c3nc2c1	CD40 NFkB inh 77
C/C=C/c1ccc([C@@H]2[C@@H](CN(C)S(C)(=O)=O)N(C(C)=O)[C@H]2CO)cc1	none
C[n+]1c(-c2ccccc2)cc2c(=Cc3ccccc3)c3ccccc3n21	CD40 NFkB inh 93.2
Cc1ccc2ncccc2c1[N+](=O)[O-]	none
O=S(=O)(c1cccc2cccnc12)N1CCN(c2ccccn2)CC1	none
NC1=C(Cl)C(=O)c2ccc(S(N)(=O)=O)cc2C1=O	CD40 NFkB inh 60
O=C(NCc1ccc(F)cc1)[C@H]1[C@H](CO)[C@H]2Cn3c(cccc3=O)[C@@H]1N2Cc1cccnc1	none
COc1ccccc1S(=O)(=O)N1CC[C@@H]2[C@H]1c1cc(-c3ccc(C#N)cc3)ccc1N[C@@H]2CO	none
C[C@H]1CN([C@@H](C)CO)C(=O)c2ccccc2-c2ccccc2CO[C@@H]1CN(C)Cc1ccncc1	none
CO[C@@H](CN(C)C(=O)C1CCOCC1)[C@@H](C)CN([C@@H](C)CO)S(=O)(=O)c1ccccc1	none
COc1cccc(-c2ccc(C3[C@@H]4CN(Cc5cccc(F)c5)C[C@H]3N4)cc2)c1 (some centres not stated)	CD40 NFkB inh 60!
CC(=O)N(c1ccccc1)C1CC(C)N(C(=O)c2ccccc2)c2ccccc21 (configuration not stated)	none
O=C(NC1CC1)c1cccc(NC(=O)c2cn3ccccc3n2)c1	none
Cc1cccc(S(=O)(=O)N2C[C@@H]3[C@H](c4ccccc42)[C@@H](CO)N3C(=O)CC2CC2)c1	none
CC1=CC(C)(C)N=C(Nc2nc(C)c3cc(C)cc(C)c3n2)N1	CD40 NFkB inh 48
COc1ccccc1NC(=O)N(C)C[C@H]1OCc2ccccc2-c2ccccc2C(=O)N([C@H](C)CO)C[C@@H]1C	none
Cc1c(C(=O)N2CCCC(C(F)(F)F)C2)oc2ccccc12 (configuration not stated)	none
O=C(Nc1ccc2c(c1)[C@H]1C[C@H](CC(=O)N3CCc4ccccc4C3)O[C@H](CO)[C@H]1O2)C1CCOCC1	none
COc1cccc(S(=O)(=O)N(C)C[C@@H]2OCc3ccccc3-c3ccccc3C(=O)N([C@@H](C)CO)C[C@@H]2C)c1	none
Cc1ccccc1-c1ccc(C2[C@@H]3CN(C(=O)Nc4ccc(F)cc4)C[C@H]2N3)cc1 (some centres not stated)	none
CN(C(=O)Nc1ccc(S(=O)(=O)N(C)C)cc1)C1CCCCC1	none
O=C(CN1C(=O)NC(c2ccccc2)(c2ccccc2)C1=O)Nc1cccnc1Cl	none
CC(C)CC#Cc1ccc2c(c1)O[C@H](CN(C)C)[C@@H](C)CN([C@@H](C)CO)S2(=O)=O	none
CC(=O)[C@H]1CCC2C3CC=C4C[C@@H](O)CC[C@]4(C)C3CC[C@@]21C (some centres not stated)	none
C[C@@H]1CN(C)C(=O)c2cccc(N(C)C)c2O[C@H]1CN(C)C(=O)OC(C)(C)C	none
COc1ccc(NC(=O)N2C[C@@H]3N[C@H](C2)C3c2ccc(-c3cccc(F)c3)cc2)cc1 (some centres not stated)	none
CSc1ccc2c(c1)N(CCC1CCCCN1C)c1ccccc1S2 (configuration not stated)	CD40 NFkB inh 73.5
CCCNC(=O)N1CC[C@@H]2[C@@H](CO)N(C)c3ccc(-c4ccc(F)cc4)cc3[C@@H]21	none
Cn1c(=O)c(C(=O)c2ccccc2)c(O)c2ccccc21	none
COc1cc(C(=O)OC2CCN(C)CC2)cc(OC)c1OC	none
COc1ccc(C#Cc2ccc3c(c2)[C@H]2[C@H](CCN2S(=O)(=O)c2ccccc2C)[C@H](CO)N3C)cc1	none
O=C(CCN1CCCCC1)NCC[C@@H]1CC[C@@H](NC(=O)C2CCCCC2)[C@@H](CO)O1	none
Cc1ccc(-c2ccc(C3[C@@H]4CN(Cc5cccc(F)c5)C[C@H]3N4)cc2)cc1 (some centres not stated)	CD40 NFkB inh 62
C[C@@H]1CN([C@H](C)CO)C(=O)c2c(c3ccccc3n2C)-c2ccccc2CO[C@H]1CN(C)C(=O)Nc1cccc(Cl)c1Cl	CD40 NFkB inh 54[25 µM]
COc1ccc(C(=O)Nc2ccc3c(c2)OCCO3)c(OC)c1	none
O=C(CC(=O)Nc1ccccn1)Nc1ccccn1	none
COc1ccc2[nH]c3c(NCCCN4CCCC4=O)ncnc3c2c1	none
Cc1ccc(S(=O)(=O)N[C@@H](Cc2ccccc2)C(=O)CCl)cc1	CD40 NFkB inh 39.4
Cc1cc(C(=O)Nc2c(C)n(C)n(-c3ccccc3)c2=O)c(C)o1	none
O=C(CCN1CCC(c2ccccc2)C1)c1ccc2c(c1)OCCO2 (configuration not stated)	CD40 NFkB inh 45.0
C[C@H]1CN([C@@H](C)CO)C(=O)c2c(c3ccccc3n2C)-c2ccccc2CO[C@@H]1CN(C)S(C)(=O)=O	none
COCC(=O)N1CC(=O)N2[C@H](C1)[C@H](c1ccc(C#CC3CC3)cc1)[C@@H]2CO	none
CN1[C@H](C(=O)NC2CCC2)[C@@H](CO)[C@@H]2Cn3c(ccc(-c4cccc(F)c4)c3=O)[C@@H]21	none
C/C=C/c1ccc([C@H]2[C@@H](CN(C)C(=O)C3CC3)N(C(=O)C3CC3)[C@H]2CO)cc1	none
C[C@@H]1CN([C@@H](C)CO)C(=O)Cc2cc(NS(=O)(=O)c3ccccc3)ccc2O[C@H]1CN(C)Cc1ccc(Cl)c(Cl)c1	CD40 NFkB inh 68
O=C(Nc1ccc(Cl)c(S(=O)(=O)N2CCOCC2)c1)c1cn2ccccc2n1	none
O=C(Nc1cccc(N2C(=O)C=CC2=O)c1)c1cccs1	CD40 NFkB inh 99
COc1ccc(C(=O)/C=C/Sc2nc3ccccc3o2)cc1	CD40 NFkB inh 75.2
CO[C@H](CN(C)C(=O)C1CC1)[C@H](C)CN(C(=O)Nc1ccc(C(F)(F)F)cc1)[C@H](C)CO	none
O=S(=O)(c1cccc(-c2cn3ccccc3n2)c1)N1CCCCC1	none
C[C@@H]1CN([C@@H](C)CO)C(=O)c2ccccc2-c2ccccc2CO[C@H]1CN(C)Cc1ccccc1C(F)(F)F	CD40 NFkB inh 66[25 µM]
CCNC(=O)[C@H]1[C@H](CO)[C@H]2Cn3c(ccc(-c4ccc(F)cc4)c3=O)[C@H]2N1Cc1cc(F)ccc1F	none
COc1ccc(NC(=O)COC(=O)Cc2c[nH]c3ccccc23)cc1Cl	none
O=C(Nc1ccccc1F)N1C[C@H]2[C@@H](c3ccccc31)[C@H](CO)N2C(=O)c1ccccc1F	none
C[C@@H]1CN([C@H](C)CO)C(=O)c2c(c3ccccc3n2C)-c2ccccc2CO[C@@H]1CN(C)C(=O)Nc1ccccc1C(F)(F)F	none
C[C@@H]1CN([C@H](C)CO)C(=O)c2c(c3ccccc3n2C)-c2ccccc2CO[C@H]1CN(C)Cc1ccc(C(F)(F)F)cc1	none
COc1cc(OC)cc(C(=O)OCC(=O)c2cc(C)n(CC3CCCO3)c2C)c1 (configuration not stated)	none
